VP16 counter: inhibits Gal4-VP16 luciferase reporter, ROR gamma counter-screen; Drosophila S2 Gal4-VP16 UAS-luciferase, luminescence, 20 h; Potency, µM (series often up to 53.6 µM), without a hit: at the highest dose activity, negative = inhibition, actives largely listed as inhibitors; hit rate 3.5% among 310,000;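 further: Gal4-VP16 expression switched on by copper sulfate through the metallothionein promoter; potency means the concentration at half of the fitted maximal effect; nearly all actives have a fitted effect of over 50% in size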
TSHR antag: blocks TSH signaling through the human TSH receptor; P16473; hit rate 0.2% among 330,000; activity change, negative = inhibition, % at 11.5 µM; TSHR-expressing cells, TSH-stimulated cAMP HTRF, 2 h; active compounds read low;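 active means activity change below a set negative limit, meaning inhibition stronger than a set level, cut at about -70% in these data; inconclusive means activity change between two set negative limits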
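Read-out is FRET at 665 nm (cryptate excitation 337 nm) from a cryptate-tagged anti-cAMP antibody, competed by cell cAMP against cAMP-d2. Compounds are tested on freshly harvested TSHR cells challenged with 4nM TSH (EC80) for 2 hours at 37 deg C.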
RORgamma inh: blocks mouse ROR gamma transcriptional activity; P51450; Drosophila S2 Gal4-RORgamma UAS-luciferase reporter, 20 h; Potency, µM (series often up to 53.6 µM), for the others: top-dose activity change, negative = inhibition, hits mostly inhibitors; hit rate 5.4% among 310,000; further: potency means the concentration at half of the fitted maximal effect; nearly all actives have a fitted effect of over 60% in size
Target sequence (P51450 whole entry, looked up, the tested form may be a part): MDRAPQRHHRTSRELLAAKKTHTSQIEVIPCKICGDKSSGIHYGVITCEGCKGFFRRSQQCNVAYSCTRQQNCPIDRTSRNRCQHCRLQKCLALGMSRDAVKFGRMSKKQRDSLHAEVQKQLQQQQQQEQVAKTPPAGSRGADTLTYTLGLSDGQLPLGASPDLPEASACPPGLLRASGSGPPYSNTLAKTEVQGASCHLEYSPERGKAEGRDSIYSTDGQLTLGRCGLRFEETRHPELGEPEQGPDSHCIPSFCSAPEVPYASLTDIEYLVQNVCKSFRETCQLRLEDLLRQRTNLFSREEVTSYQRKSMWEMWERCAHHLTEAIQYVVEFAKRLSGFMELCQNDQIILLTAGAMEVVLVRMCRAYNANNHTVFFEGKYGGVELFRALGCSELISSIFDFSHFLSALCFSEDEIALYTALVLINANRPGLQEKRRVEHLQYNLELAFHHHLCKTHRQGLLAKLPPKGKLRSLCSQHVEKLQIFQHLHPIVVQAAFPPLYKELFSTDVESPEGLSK
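Drosophila Schneider cells stably carrying a metallothionein-driven Gal4 DBD–ROR gamma fusion and a UAS-Photinus luciferase reporter were exposed to compound for 1 hr, then induced with copper sulfate (700 uM final) for 20 hr at ambient temperature before luminescence reading.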
ELG1 DNA repair: inhibitors of ELG1-dependent DNA repair in HEK293T cells | HEK293T ELG1-luciferase reporter, luminescence, 16 h; DNA damage induced by 5-fluorouridine | Potency, µM (highest dose often 46.1 µM), inactives show at the top dose activity change, negative = inhibition, most hits filed as inhibitors | hit rate 2.3% among 330,000; further: potency means the concentration at half of the fitted maximal effect; nearly all actives have a fitted effect of over 55% in size
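Cells (2,000 per well) received 5-fluorouridine plus test compound or DMSO and were incubated 16 hr at 37 °C, 5% CO2. Luciferase activity was read by luminescence 30 min after ONE-Glo addition; signal suppression marked inhibition of damage-induced ELG1 function.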
B2AR arrestin: recruits beta-arrestin to the human beta2-adrenergic receptor | P07550 | beta-arrestin recruitment to beta2AR, cell-based reporter | Potency, µM (titrated, usually from 46.1 µM), for inactives: at the top dose activation, actives largely listed as activators | hit rate 0.02% among 330,000;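 further: potency means the concentration at half of the fitted maximal effect; 0% = DMSO controls and full agonism = EC100 isoproterenol or metaproterenol; nearly all actives have a fitted effect of over 65% in size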
Numbers without * were called inactive; u = inconclusive; x = not tested or not shown; [ ] = another dose, or the depositor's remark. In the library only some 7.5% were active in any assay of this set; here they are far more common. Unless noted, the call rests on the fitted dose curve; in most records, active means well fitted curve in the direction sought with a large enough effect; inconclusive means small, poorly fitted or top-dose-only effect, or another doubt; inactive means no such curve, though single readings can be large; an effect the other way counts as inactive or inconclusive. Unless noted, on the % scale 0 is the no-effect control and ±100 the full control effect.

SMILES	VP16 counter	TSHR antag	RORgamma inh	ELG1 DNA repair	B2AR arrestin
COc1ccc(C(=O)O)cc1NC(=S)NC(=O)C(c1ccccc1)c1ccccc1	0.5%	8.1	35.9%	0.7%	0.4%
CC[C@H](C)[C@H](NC(=O)[C@H](CC(=O)O)NC(=O)[C@H](CC(N)=O)NC(=O)[C@@H](NC(=O)[C@H](CCCNC(=N)N)NC(=O)[C@@H](NC(=O)[C@@H](NC(=O)[C@@H](NC(=O)[C@@H](NC(=O)[C@H](CCCCN)NC(=O)[C@@H](NC(=O)[C@H](CC(C)C)NC(=O)[C@@H](NC(=O)[C@H](CCCCN)NC(=O)[C@@H](NC(=O)[C@H](CC(=O)O)NC(=O)[C@H](CC(=O)O)NC(=O)[C@H](CCC(N)=O)NC(=O)[C@@H](NC(=O)[C@H](CCCCN)NC(=O)[C@H](CCC(N)=O)NC(=O)[C@@H](NC(=O)[C@@H]1CCCN1C(=O)[C@@H](N)C(C)C)[C@@H](C)CC)C(C)C)[C@@H](C)O)[C@@H](C)O)[C@@H](C)CC)[C@@H](C)O)[C@@H](C)CC)C(C)C)[C@@H](C)O)[C@@H](C)CC)C(=O)N[C@@H](CO)C(=O)N[C@@H](Cc1cnc[nH]1)C(=O)N[C@H](C(=O)N[C@@H](CCC(N)=O)C(=O)N[C@@H](CO)C(=O)N[C@H](C(=O)N[C@@H](CO)C(=O)N[C@@H](CO)C(=O)N[C@@H](CCCCN)C(=O)N[C@@H](CCC(N)=O)C(=O)N[C@@H](CCCCN)C(=O)O)C(C)C)[C@@H](C)O	-3.9%	x	8.8%	x	x
CC(=O)N1CCC2(CC1)CCN(C(=O)Nc1cccc(F)c1)CC2	5.1%	x	-22.6%	x	x
Nc1ccccc1C#CC(=O)c1ccccc1	7.08µM*	-10.4	7.08µM*	-1.4%	-1.3%
O=C(NC1CCCC1)C(c1ccncc1)N(C(=O)Cc1cccs1)c1cccc(F)c1 (stereo unspecified)	6.2%	-3.9	-21.1%	-1.8%	-0.3%
CCOc1cc(-c2noc(CCC(=O)Nc3cccnc3)n2)ccc1OC	-11.8%	-0.7	8.8%	20.6µM*	0.0%
O=C(Cn1cc([N+](=O)[O-])ccc1=O)NC1CCCCC1	x	8.5	x	21.4%	-0.6%
Cn1cnnc1Sc1ccc(C(F)(F)F)cc1[N+](=O)[O-]	-8.2%	-2.8	-32.8%	8.2µM*	0.8%
O=C(c1ccccc1)c1ccc(Sc2ccc([N+](=O)[O-])cc2)cc1	-0.2%	18.0	-11.6%	11.6µM*	-0.7%
c1ccc(-c2noc(C3CCCCC3)n2)nc1	-26.8%	-4.2	3.55µM*	u	-0.1%
CCOC(=O)CC(=O)Nc1ccc(Br)cc1C(=O)O	-19.0%	1.8	1.58µM*	-6.7%	-0.2%
Cc1ccc(C(=O)N2CCN(c3ccc(NC(=O)Cc4ccccc4)cc3)CC2)cc1	-8.5%	-10.5	23.5%	u	0.0%
COc1cccc([C@@H]2Oc3ccc(Br)cc3C[C@H]2OC(=O)N[C@H]2CCCc3ccccc32)c1	0.7%	x	-9.5%	x	x
COc1ccc(NC(=S)NN(C)C(=S)Nc2ccc(OC)cc2)cc1	u	-1.1	7.94µM*	u	0.2%
CC(C)Cn1c(C(C)C)nc([N+](=O)[O-])c1S(=O)(=O)c1ccc(F)cc1	u	13.3	11.2µM*	u	1.0%
O=C(CCc1ccncc1)NC1CCCc2c1cnn2-c1cc(F)cc(F)c1 (stereo unspecified)	-17.2%	32.0	-12.7%	2.6%	-0.5%
Cc1ccc(C2CC2c2n[nH]c(=S)n2-c2cccc(C)c2)cc1 (stereo unspecified)	6.31µM*	-15.7	3.16µM*	1.5%	13.1%
Cc1ccc[n+](CC(=O)/C=C2\N(C)c3ccccc3C2(C)C)c1	-13.4%	10.0	u	2.2%	-0.5%
C=C1CCN(C(CC(C)C)C(=O)NCCCc2ccccc2)S(=O)(=O)c2ccccc21 (stereo unspecified)	-14.2%	x	u	x	x
c1ccc(Cn2c(-c3ccccc3)nc3nc4ccccc4nc32)cc1	2.8%	-6.0	-11.7%	20.6µM*	-1.0%
O=C(O)c1ccc(NS(=O)(=O)c2ccsc2C(=O)O)cc1	3.8%	x	-26.4%	x	x
Cc1cccc(-n2c(C)cc(/C=N/NC(=O)c3ccc(CN4CCOCC4)cc3)c2C)c1	-4.4%[0.365 µM]	-4.7	10µM*	-14.0%	0.0%
O=[N+]([O-])c1cccc(-c2ccc(/C=N/Nc3nc(N4CCCCC4)nc(N4CCCCC4)n3)o2)c1	-5.7%	4.4	10µM*	u	-0.6%
Cc1ccsc1C1Nc2ccccc2C(=O)N1O (stereo unspecified)	u	-8.6	15.8µM*	9.2%	0.4%
CC(C)(C)c1nnc(N/N=C/c2cc(Br)ccc2O)n(N)c1=O	10µM*	-37.0	12.6µM*	u	-0.5%
FC(F)(F)c1cccc(NC(=S)Nc2cccc(NC(=S)Nc3cccc(C(F)(F)F)c3)n2)c1	u	2.2	5.01µM*	u	9.0%
CN(Cc1ccccc1)C(=O)c1[nH]cnc1C(=O)N[C@@H](Cc1ccccc1)C(=O)OCc1ccccc1	10µM*	23.8	10µM*	11.7%	0.4%
NCCCCCN	-13.4%	x	-22.3%	x	x
O=C(NC(=S)Nc1ccc(Cl)cn1)c1cccs1	1µM*	19.7	u	u	4.2%
Cc1csc(/C(=N/OC(=O)c2ccco2)C(N)=O)n1	2.5%	37.0	-12.6%	26.5%	-0.4%
